Compound activity: PubChem, National Center for Advancing Translational Sciences (NCATS)
Giardia FBPA inh: qHTS Assay for Inhibitors of Fructose-1,6-bisphosphate Aldolase from Giardia Lamblia; 0.71% of 290,000 active; A8B2U2; AID 2451, 2010; Potency, µM (highest dose often 59.6 µM), usual class: inhibitors; purified Giardia FBPA; further: nearly all actives have a fitted effect of over 55% in size
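Giardia FBPA (40 nM reagent) was preincubated 10 min at RT with compound (up to 57.5 uM final), then substrate plus GAPDH/TPI/NAD/arsenate coupling system with diaphorase/resazurin was added; resorufin fluorescence (525/598 nm) was read after 20 min.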
LmPK inhibitor: qHTS Assay for Inhibitors of Leishmania Mexicana Pyruvate Kinase (LmPK); purified LmPK, Kinase-Glo ATP luminescence, 1 h; Potency, µM (top dose mostly 57.5 µM), actives largely listed as inhibitors; 0.37% of 290,000 active; AID 1721, 2009
Target sequence (Q27686 whole entry, looked up): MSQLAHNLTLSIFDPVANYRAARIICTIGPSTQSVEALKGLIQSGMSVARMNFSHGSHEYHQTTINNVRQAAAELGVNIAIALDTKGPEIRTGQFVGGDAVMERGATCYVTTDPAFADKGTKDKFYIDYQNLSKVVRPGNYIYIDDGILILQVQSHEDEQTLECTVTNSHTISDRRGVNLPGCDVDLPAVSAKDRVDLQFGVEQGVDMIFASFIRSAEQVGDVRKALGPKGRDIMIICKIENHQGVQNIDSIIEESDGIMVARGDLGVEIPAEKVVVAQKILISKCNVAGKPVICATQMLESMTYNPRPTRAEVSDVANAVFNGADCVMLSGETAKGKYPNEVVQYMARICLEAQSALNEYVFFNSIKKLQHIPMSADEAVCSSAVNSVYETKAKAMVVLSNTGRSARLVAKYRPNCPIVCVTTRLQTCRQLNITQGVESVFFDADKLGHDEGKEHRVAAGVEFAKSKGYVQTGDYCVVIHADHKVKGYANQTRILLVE
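qHTS format; LmPK 0.1 nM; substrates PEP 0.5 mM and ADP 0.1 mM. One-hour room-temperature incubation, then coupled luciferase luminescence; 0.5 nM enzyme wells mark activation.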
RE007 growth inh: qHTS Assay for Inhibitors of the HIV-1 protein Vpr; 0.21% of 360,000 active; Potency, µM (doses to about 92.2 µM), most hits filed as inhibitors; S. pombe RE007 Vpr strain, BacTiter-Glo ATP luminescence, 24 h; AID 651644, 2012; active means well fitted falling curve with a large enough effect; inconclusive means small, poorly fitted or top-dose-only effect; inactive means no such curve, though single readings can be large or run the other way; further: nearly all actives have a fitted effect of over 50% in size
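Fission yeast strain RE007, carrying one chromosomally integrated HIV-1 vpr copy, was seeded at OD 0.01 in PMG+AL medium with 23 nL pinned compound. After 24 h at 30 °C and 99% humidity, viability was read by BacTiter-Glo luminescence.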
Shiga toxin inh: A qHTS for Small Molecule Inhibitors of Shiga Toxin; Vero cells, Shiga toxin protein synthesis inhibition reporter; inhibition, % at 38.7 µM; 9.2% of 290,000 active; in the data active means inhibition mostly above about 28%, no sharp cut-off; inactive means mostly below about 43%
TbPYK inhibitor: qHTS of Trypanosoma Brucei Inhibitors; TbPYK enzyme, Kinase-Glo Plus ATP luminescence, 45 min; 0.12% of 410,000 active; Potency, µM (series often up to 76.8 µM), actives largely listed as inhibitors; further: nearly all actives have a fitted effect of over 50% in size
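In this concentration-response screen, enzyme-free wells defined baseline while DMSO plates tracked drift. Each reaction combined TbPYK, substrate, compound and 130 uM ADP for 45 min at room temperature. Kinase-Glo Plus luminescence gave the signal.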
CHX counter: Cycloheximide Counterscreen for Small Molecule Inhibitors of Shiga Toxin. 12% of 300,000 active. max response, %. cell reporter, cycloheximide protein synthesis inhibition counterscreen; in the data active means max response mostly above about 13%, no sharp cut-off; inactive means mostly below about 14%; further: read at 38.3 µM for the half of the compounds with a filed dose
A number is an active result; . = inactive; ? = inconclusive; / = no result given; ! = not active in a repeat. This is one part of a sample in which hits are shown more often than they occur. Unless noted, the call rests on the fitted dose curve; in most records, active means well fitted curve in the direction sought with a large enough effect; inconclusive means small, poorly fitted or top-dose-only effect, or another doubt; inactive means no such curve, though single readings can be large; an effect the other way counts as inactive or inconclusive.

SMILES | Giardia FBPA inh | LmPK inhibitor | RE007 growth inh | Shiga toxin inh | TbPYK inhibitor | CHX counter
O=C(COC(=O)c1ccc(S(=O)(=O)NCc2ccco2)cc1)Nc1ncc(Cl)cc1Cl | . | . | ? | . | . | .
CCCN(C(=S)Nc1ccccc1)C1CCS(=O)(=O)C1 (configuration not stated) | . | . | . | . | . | .
COCCCNC(=O)c1sc2nc(C)c(C(=O)Nc3ccc(C)cc3C)c(-c3ccccc3Cl)c2c1N | / | / | / | / | . | /
O=C(O)c1ccc(NC2=C(Cl)C(=O)c3ccccc3C2=O)cc1 | ? | . | . | . | . | .
COc1ccc2cnn(CCOc3ccccc3)c(=O)c2c1OC | . | . | . | . | . | 34.0
Clc1cncc(Cl)c1N/N=C/c1ccncc1 | . | . | . | . | . | .
Cc1ccc(NC(=O)CN(C)S(=O)(=O)c2cccs2)cc1F | . | . | . | 75 | . | 38
CC(=O)NCCNc1ncnc2ccc(-c3ccc(C(=O)N(C)C)cc3)cc12 | . | / | / | / | / | /
c1ccc(Nc2c(-c3ccco3)nc3ccccn23)cc1 | . | . | . | . | . | .
S=c1[nH]nc(-c2ccc3ccccc3n2)n1-c1ccccc1Cl | . | 28µM | . | . | . | .
O=C(/C=C/c1ccc2c(c1)OCO2)Nc1nc2ccccc2s1 | . | . | . | 62 | . | 41
COc1ccc(/C=N/NC(N)=S)cc1 | ? | . | . | . | . | 12.7
O=C(NCCc1ccccc1)C(=O)c1c[nH]c2ccccc12 | . | . | . | 61 | . | 40
CCc1ccc2nc3sc(C(=O)N4CCc5ccccc54)c(N)c3cc2c1 | . | . | / | . | / | .
CN1CCC(=O)N(CCSc2ccccc2)CC1 | . | . | . | 49 | . | 43
O=C(Nc1ccc2nc(C3CC3)n(Cc3ccc(F)cc3)c(=O)c2c1)c1ccco1 | . | . | . | . | . | .
O=C(CCl)c1ccc2c(c1)CCN2C(=O)C1CC1 | . | . | / | . | / | .
COc1ccc(C(=O)c2sc(Nc3ccccc3)nc2N)cc1 | . | . | . | . | . | 41
Cc1ccc2nc(-c3ccsc3)c(Nc3ccc(Cl)cc3)n2c1 | / | / | / | / | . | /
Cc1cccc(/C=C(\C#N)c2nc3ccccc3c(=O)[nH]2)c1 | / | / | / | / | . | /
Cc1ccc(NC(=O)c2cc(S(=O)(=O)N3CCc4ccccc43)cn2C)cc1C | . | . | . | . | . | .
CCOC(=O)C1=C(C)NC(=S)NC1/C=C/c1ccccc1 (configuration not stated) | . | . | . | . | . | .
Cc1cc(C)cc(NS(=O)(=O)c2ccc(NC(=S)NC(=O)c3ccc(Br)o3)cc2)c1 | . | . | . | . | . | .
O=C(CN1C(=O)CCC1=O)Nc1nc(-c2ccccn2)cs1 | ? | . | . | . | . | .
CCOC(=O)Cn1cnc2c(cnn2-c2ccc(Cl)cc2)c1=O | . | . | . | . | . | 36
SMILES | Giardia FBPA inh | LmPK inhibitor | RE007 growth inh | Shiga toxin inh | TbPYK inhibitor | CHX counter
O=C1NCC(Nc2ccc(Br)cc2)C(=O)N1 (configuration not stated) | / | / | . | / | . | /
CCC(CC)C(=O)NN(C(=O)c1ccncc1)C1CC(=O)N(c2ccccc2)C1=O (configuration not stated) | . | . | . | . | . | .
COc1ccc(/C=C2/CCc3ccccc3C2=O)cc1CN1CCOCC1 | . | . | . | 92 | . | 51
CC(=O)Nc1ccc(/C=N/Nc2nc3ccccc3[nH]2)cc1 | . | . | . | 61.5 | . | 49.9
Oc1ccc(/C=N/Nc2ncc(Br)cn2)c(O)c1 | . | . | . | 115 | . | 76
CCN(CC)C(=O)CCSc1nnc(-c2ccncc2)o1 | . | . | . | . | . | .
COc1ccc(CNC(=O)CSc2nnc3c(n2)[nH]c2ccc(OC)cc23)cc1 | . | . | . | . | . | .
O=C1C(Cl)=C(NCc2cccnc2)C(=O)c2ccccc21 | . | . | ? | 45 | . | 22
CCOC(=O)C1=NN(C(=O)c2ccccc2)C(O)(c2ccc(C)cc2)C1 (configuration not stated) | . | . | . | 89.5 | . | 44.8
CC12CCC(=O)N1C(C(=O)Nc1nnc(SCc3ccccc3F)s1)CS2 (configuration not stated) | / | ? | . | 55.8 | . | 19.7
O=C(COC(=O)C(O)c1ccccc1)c1ccc2c(c1)OCCO2 (configuration not stated) | . | . | . | 103 | . | 32
Cc1oc2c(c1C(=O)c1ccc(Cl)cc1)C(=O)C(=O)c1ccccc1-2 | 0.889µM | . | . | . | . | .
Cc1cc(C)nc(CCNC(=O)c2cc(COc3c(F)cccc3F)on2)n1 | . | . | . | . | . | .
C/C(N)=C(/C#N)C(=O)CSc1nnnn1-c1ccccc1 | . | . | . | . | . | .
CCC(=O)Nc1ccc(C(=O)OCc2ccccc2)cc1 | . | . | . | 77.4 | . | 39.0
CCCCOC(=O)c1ccc(NC(=O)c2ccccc2OC)cc1 | . | . | . | 29 | . | .
O=C(O)C(=O)/C(=C\c1cccc2ccccc12)c1ccc2ccccc2n1 | . | . | . | . | . | .
Cc1ccc(C)c(NC(=S)NCCN(C2CCCCC2)C2CCCC2)c1 | . | . | . | . | . | .
Cc1ccc2cc(CN(CC3CCCO3)C(=O)Nc3ccccc3F)c3nnnn3c2c1 (configuration not stated) | . | . | . | 84 | . | 45
Cc1cc(C)n(CC(=O)Nc2ccc(F)c(F)c2)c(=O)c1C#N | / | / | / | / | . | /
c1ccc(OCCOc2ccccc2-c2nnco2)cc1 | . | . | . | 136 | . | 15
Nc1nnn(-c2ccccc2)c1-c1ccccc1 | / | / | . | / | . | /
CCOc1ccc(-c2nnc(SCC(=O)O)n2Cc2ccccc2)cc1 | . | . | . | / | . | .
O=C(CSc1nc2ccc(Cl)cc2[nH]1)NCCc1ccc(Cl)cc1 | . | . | . | . | . | 37
CCOC(=O)c1c(NC(=O)CSc2cccc[n+]2[O-])sc(C(=O)Nc2ccccc2)c1C | ? | . | . | 72 | . | 27
SMILES | Giardia FBPA inh | LmPK inhibitor | RE007 growth inh | Shiga toxin inh | TbPYK inhibitor | CHX counter
CN1CCN(c2cccc3c2C(=O)c2ccccc2C3=O)CC1 | . | . | . | 47.2 | . | 36.5
COc1ccc(N/N=C(/C)c2cnnc(-c3ccccc3)n2)cc1 | . | . | . | . | . | .
COc1ccccc1N1CCN(/N=C(\C)c2ccccc2O)CC1 | . | . | . | 34 | . | 32
CCOC(=O)C1=NN(C(=O)c2ccc(OC)cc2)C(O)(c2ccc(Cl)cc2)C1 (configuration not stated) | . | . | . | . | . | .
Cc1c(CCN)ccc2c1[nH]c1ccccc12 | . | . | . | . | . | 17.4
O=C(Nc1nc(-c2ccccn2)cs1)C1CCCC1 | . | . | . | 99.6 | . | 57.4
CCC(=O)Nc1cc(NC(=O)CSc2ncc(-c3ccc(F)cc3)n2Cc2ccco2)ccc1C | . | . | . | 76 | . | 27
